# Inconclusive results are not listed. The source made the active and inactive calls. Unless noted, no cut-off is given here; in the data, nearly all actives have AC50 up to about 30 µM.
# What was measured:
# [1] = growth inhibition of DIPG glioma cells, dose response, cell-based, SU-DIPG-XIII, MIPE4.0, CellTiter-Glo, qHTS (AID 1347061; cut-off not given, nearly all actives have AC50 up to about 37 µM;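 note: cells exposed to compound for 48 hours before readout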); conditions: SU-DIPG-XIII viability, CellTiter-Glo ATP luminescence
# [2] = growth inhibition of DIPG glioma cells, dose response, cell-based, JHH-DIPG-1, MIPE4.0, CellTiter-Glo, qHTS (AID 1347062; cut-off not given, nearly all actives have AC50 up to about 27 µM;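 for AC50: cells exposed to compound for two days before readout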); conditions: JHH-DIPG-1 viability, CellTiter-Glo ATP luminescence
# [3] = growth inhibition of DIPG glioma cells, dose response, cell-based, SU-DIPG-IV, MIPE4.0, CellTiter-Glo, qHTS (AID 1347063); conditions: SU-DIPG-IV viability, CellTiter-Glo ATP luminescence;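 note: compound exposure lasted 48 hours before the viability readout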
# [4] = SU-DIPG-VI glioma cell viability, MIPE4.0 library, CellTiter-Glo luminescence, qHTS (AID 1347066); conditions: CellTiter-Glo ATP luminescence;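 note: cells exposed to compound for 48 hours before readout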
# [5] = growth inhibition of DIPG glioma cells, dose response, cell-based, SU-DIPG-XIII, MIPE5.0, CellTiter-Glo, qHTS (AID 1347064; cut-off not given, nearly all actives have AC50 up to about 23 µM); conditions: SU-DIPG-XIII viability, CellTiter-Glo ATP luminescence
# [6] = JHH-DIPG-1 glioma cell viability, MIPE5.0 library, CellTiter-Glo luminescence, qHTS (AID 1347067; cut-off not given, nearly all actives have AC50 up to about 26 µM;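 note: cells exposed to compound for 48 hours before readout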); conditions: JHH-DIPG-1 glioma viability, CellTiter-Glo ATP luminescence
# [7] = SU-DIPG-XXV glioma cell viability, MIPE5.0 library, qHTS (AID 1347068; cut-off not given, nearly all actives have IC50 up to about 30 µM)
# [8] = sensitizers of A549 cells to miR-34 induction, primary screen, imaging, A549 dox-inducible miR-34, nuclei and caspase counts (AID 1347080;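 active = compounds whose cell count with miR-34 switched on is under 0.7 times the count with it off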); conditions: A549 miR-34 inducible, Hoechst nuclei count, 48 h
# [9] = survival rescue of mitochondrial mutant cells in low glucose, primary screen, MELAS cybrids, Rieske KO mouse fibroblasts, CellTiter-Glo (AID 1508586;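 active = mean z-score across replicates of 1.96 or higher in either the MELAS or the Rieske mutant cell line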;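 note: z relative to plate mean and SD of compound and empty wells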)
# [10] = liver-stage malaria parasite growth inhibition, primary screen, cell-based, HepG2, luciferase luminescence, HepG2 viability (AID 624349; in the data active = parasite load remaining mostly below about 12%, no sharp cut-off; inactive = mostly above about 10%;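 note: 100% = mean of DMSO negative control wells on the same plate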); conditions: P. berghei liver stage in HepG2, luciferase luminescence, concentration not given here; parasite load remaining: stronger effect = lower value; viability: measured here: HepG2 viability without parasites
# [11] = viability rescue of complex I mutant cybrids, primary screen, cell-based, galactose medium, ATP luminescence (AID 1645843;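 active = z-score of at least 1.8 in each of two replicates, scored against plate mean and spread of sample wells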;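 note: positive z means more ATP and so rescue of galactose-driven cybrid death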); conditions: complex I mutant cybrid cells, 72 h, stronger effect = higher value
# [12] = LFS_MB_P medulloblastoma growth inhibition, cell-based, chromothripsis tumors, cisplatin or BGB combos (AID 1671449; in the data active = inhibition above about 80%;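 note: cells exposed for 96 hours; 0% = vehicle DMSO and 100% = killing by high DMSO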); conditions: LFS_MB_P medulloblastoma cells
# [13] = HDN33 neuroblastoma growth inhibition, cell-based, chromothripsis tumors, cisplatin or BGB combos (AID 1671450; in the data active = inhibition above about 80%;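 note: cells exposed to compound for four days; 0% = vehicle DMSO and 100% = cell killing by high DMSO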); conditions: HDN33 neuroblastoma cells, stronger effect = higher value
# [14] = ICB984 medulloblastoma cell growth inhibition, synergistic combos for chromothripsis tumors, cisplatin or BGB combos (AID 1671451; call rule not given here;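 note: cells exposed for 96 hours before readout; 0% = vehicle DMSO and 100% = killing by high DMSO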); conditions: ICB984 medulloblastoma cells, drug combinations, stronger effect = higher value
# [15] = LFS_MB_1R medulloblastoma cell growth inhibition, synergistic combos for chromothripsis tumors, cisplatin or BGB combos (AID 1671452; in the data active = inhibition above about 80%;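 note: cells exposed for 96 hours before readout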); conditions: LFS_MB_1R medulloblastoma cells, stronger effect = higher value
# [16] = HTB85 osteosarcoma cell growth inhibition, synergistic combos for chromothripsis tumors, BGB or cisplatin IC20 combos (AID 1671453; in the data active = inhibition above about 80%;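 note: cells exposed for 96 hours before readout; 0% = vehicle DMSO and 100% = high DMSO killing control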); conditions: HTB85 osteosarcoma cells, drug combinations, stronger effect = higher value
# [17] = CRL2098 osteosarcoma cell growth inhibition, synergistic combos for chromothripsis tumors, BGB or cisplatin IC20 combos (AID 1671454; in the data active = inhibition above about 80%;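 note: cells exposed for 96 h before readout; 0% = vehicle DMSO and 100% = killing by high DMSO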); conditions: CRL2098 osteosarcoma cells, drug combinations, stronger effect = higher value
# [18] = HD-MB03 medulloblastoma cell growth inhibition, synergistic combos for chromothripsis tumors, BGB or cisplatin IC20 combos (AID 1671455; in the data active = inhibition above about 83%;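 note: 0% = vehicle DMSO and 100% = high DMSO as cytotoxic control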); conditions: HD-MB03 medulloblastoma cells, stronger effect = higher value
# [19] = UWB1.289 ovarian carcinoma cell growth inhibition, synergistic combos for chromothripsis tumors, BGB or cisplatin combos (AID 1671456; in the data active = inhibition above about 80%;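 note: cells exposed to compound for four days; 0% = vehicle DMSO and 100% = killing by high DMSO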); conditions: UWB1.289 ovarian carcinoma cells, stronger effect = higher value
# [20] = LFS_MB_2R medulloblastoma cell growth inhibition, synergistic combos for chromothripsis tumors, cisplatin combos (AID 1671457; in the data active = inhibition above about 80%;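 note: cells exposed to compound for four days before readout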); conditions: LFS_MB_2R medulloblastoma cells, stronger effect = higher value
# [21] = MDA-MB-436 breast carcinoma cell growth inhibition, synergistic combos for chromothripsis tumors, BGB or cisplatin combos (AID 1671458; call rule not given here;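 note: cells exposed for 96 hours; 0% = vehicle DMSO and 100% = killing by high DMSO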); conditions: MDA-MB-436 breast carcinoma growth inhibition, drug combinations, stronger effect = higher value
# [22] = UWB1.289_BRCA1 ovarian cancer growth, cell-based, BGB or cisplatin combinations (AID 1671459; in the data active = inhibition above about 80%); conditions: UWB1.289 BRCA1 ovarian carcinoma, drug combinations, stronger effect = higher value
# [23] = human astrocyte viability loss, single and combined drugs, cytotoxicity control for chromothriptic childhood tumor combination screen, cell-based, BGB or cisplatin IC20 combos (AID 1671460; in the data active = inhibition above about 80%;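 note: cells exposed to compounds for 96 hours before viability readout; 0% = vehicle and 100% = killing control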); conditions: Human astrocytes, drug combinations, stronger effect = higher value
# [24] = growth inhibition of BT084 medulloblastoma cells, cell-based, ICGC_MB145, cisplatin and BGB IC40 combos (AID 1671461; in the data active = inhibition above about 80%;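 note: cells exposed to drugs for 96 hours; 0% = vehicle DMSO and 100% = high DMSO full killing control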); conditions: drug combinations, stronger effect = higher value
# [25] = growth inhibition of RCMB18 medulloblastoma cells, cell-based, cisplatin and BGB IC40 combos (AID 1671462; in the data active = inhibition above about 80%;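 note: cells exposed to compound for four days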); conditions: stronger effect = higher value
# [26] = growth inhibition of CRL1545 osteosarcoma cells, cell-based, cisplatin and BGB IC20 combos (AID 1671464; in the data active = inhibition above about 80%;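 note: cells exposed to compound for 96 hours before readout; 0% = vehicle DMSO and 100% = high DMSO killing control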); conditions: stronger effect = higher value
# [27] = stronger effect = lower value, cell number ratio, induced over uninduced
# [28] = measured here: relative caspase fold change +Dox/-Dox
# [29] = measured here: total cells with miR-34 induction, stronger effect = lower value
# [30] = measured here: total cells without miR-34 induction
# [31] = MELAS cybrid survival, CellTiter-Glo 48 h, stronger effect = higher value
# [32] = Rieske KO mouse fibroblast survival, CellTiter-Glo 72 h
# [33] = measured here: combination with BGB IC40, at 0.05 µM
# [34] = measured here: with BGB IC20 combination, at 0.5 µM
# [35] = measured here: with cisplatin IC20 combination, at 0.5 µM
# [36] = measured here: combination with cisplatin, at 0.5 µM
# [37] = measured here: combination with cisplatin, at 5 µM
compound,measurement,setting,value
Cc1cnn(C)c1C(=O)Nc1cc(Nc2ccc3c(/C=C/c4ccccn4)n[nH]c3c2)ccc1F,AC50,[1],13.2 µM (active)
same,AC50,[2],18.7 µM (active)
same,AC50,[3],14.8 µM (active)
same,AC50,[4],18.7 µM (active)
Clc1cccc(-c2nnnn2Cc2cccnc2)c1Cl,outcome,[1],inactive
same,outcome,[2],inactive
same,outcome,[3],inactive
same,outcome,[4],inactive
Cc1nc2c([nH]1)CCN(C(=O)c1ccc(NC(=O)c3ccccc3-c3ccccc3)cc1)c1ccccc1-2,outcome,[1],inactive
same,outcome,[2],inactive
same,outcome,[3],inactive
same,outcome,[5],inactive
same,outcome,[4],inactive
same,outcome,[6],inactive
same,outcome,[7],inactive
same,fold change,[8]; [27],0.926 (inactive)
same,fold change,[8]; [28],0.734
same,cell count,[8]; [29],8050
same,cell count,[8]; [30],8690
same,z-score,[9]; [31],-0.466 (inactive)
same,z-score,[9]; [32],0.668
COC1=C2C[C@@H](C)C[C@H](OC)[C@H](O)[C@@H](C)/C=C(\C)[C@H](OC(N)=O)[C@@H](OC)/C=C/C=C(\C)C(=O)NC(=CC1=O)C2=O,AC50,[1],0.372 µM (active)
same,AC50,[2],0.296 µM (active)
same,AC50,[3],0.526 µM (active)
same,AC50,[4],2.35 µM (active)
CC(C)C(=O)Oc1ccc(CO)cc1[C@H](CCN(C(C)C)C(C)C)c1ccccc1,outcome,[1],inactive
same,outcome,[2],inactive
same,outcome,[3],inactive
same,outcome,[4],inactive
CCC(CC)[C@H](NC(C)=O)[C@@H]1[C@H](O)[C@@H](C(=O)O)C[C@H]1N=C(N)N,outcome,[1],inactive
same,outcome,[2],inactive
same,outcome,[3],inactive
same,outcome,[4],inactive
C[N+]1(C)[C@@H]2CC(OC(=O)C(O)(c3cccs3)c3cccs3)C[C@H]1[C@@H]1O[C@@H]12 (stereo not given in full),parasite load remaining,[10],18% (inactive)
same,viability,[10],66.5%
same,outcome,[1],inactive
same,outcome,[2],inactive
same,outcome,[3],inactive
same,outcome,[4],inactive
same,fold change,[8]; [27],0.899 (inactive)
same,fold change,[8]; [28],1.32
same,cell count,[8]; [29],10300
same,cell count,[8]; [30],11500
same,z-score,[9]; [31],-0.0486 (inactive)
same,z-score,[9]; [32],-0.119
same,z-score,[11],0.685 (inactive)
CN1[C@@H]2CC(OC(=O)[C@@H](CO)c3ccccc3)C[C@H]1[C@H]1O[C@H]12 (stereo not given in full),outcome,[1],inactive
same,outcome,[2],inactive
same,outcome,[3],inactive
same,outcome,[4],inactive
CC(=O)N1CCN(c2ccc(OCc3nn(C)c(C)c3-c3cccc4c(CCCOc5cccc6ccccc56)c(C(=O)O)n(Cc5cccnc5)c34)cc2)CC1,AC50,[1],9.35 µM (active)
same,AC50,[2],1.66 µM (active)
same,AC50,[3],1.66 µM (active)
same,AC50,[4],1.48 µM (active)
O=C(O)CO.[NH2-].[NH2-].[Pt+2],outcome,[1],inactive
same,outcome,[2],inactive
same,outcome,[3],inactive
same,outcome,[4],inactive
same,inhibition,"[12]; at 0.5 µM, stronger effect = higher value",-35.8% (inactive)
same,inhibition,"[12]; measured here: combination with BGB IC20, at 0.005 µM",-22.6%
same,inhibition,"[12]; measured here: combination with BGB IC40, at 0.005 µM",-55.5%
same,inhibition,[12]; [33],-20.9%
same,inhibition,"[12]; measured here: combination with cisplatin, at 0.5 µM, stronger effect = higher value",-40.8%
same,inhibition,"[12]; measured here: combination with cisplatin, at 5 µM, stronger effect = higher value",-22.9%
same,inhibition,"[13]; BGB combo, at 5 µM",-38.9%
same,inhibition,[13]; at 0.5 µM,11.9% (inactive)
same,inhibition,"[13]; cisplatin combo, at 5 µM",6.72%
same,inhibition,[13]; [34],3.13%
same,inhibition,[13]; [35],36.3%
same,inhibition,"[13]; single agent, at 5 µM",-22.5%
same,inhibition,"[14]; BGB IC20 combo, at 0.005 µM",-33.3%
same,inhibition,"[14]; BGB IC40 combo, at 0.005 µM",-24.4%
same,inhibition,"[14]; BGB IC40 combo, at 0.05 µM",-27.5%
same,inhibition,[14]; at 0.5 µM,-23.1% (inactive)
same,inhibition,"[14]; cisplatin combo, at 0.05 µM",-34.1%
same,inhibition,"[14]; cisplatin combo, at 0.5 µM",-33.3%
same,inhibition,"[14]; cisplatin combo, at 5 µM",-25.6%
same,inhibition,"[14]; measured here: 5 uM single agent, at 5 µM",-2.84%
same,inhibition,[15]; at 0.5 µM,-13.7% (inactive)
same,inhibition,[15]; [33],-19.6%
same,inhibition,[15]; [36],-19.7%
same,inhibition,[15]; [37],-34.1%
same,inhibition,[16]; at 0.5 µM,1.55% (inactive)
same,inhibition,"[16]; measured here: with BGB IC20, at 0.5 µM",26.1%
same,inhibition,"[16]; measured here: with BGB IC20, at 5 µM",-2.11%
same,inhibition,"[16]; measured here: with cisplatin IC20, at 0.5 µM",-15.5%
same,inhibition,"[16]; measured here: with cisplatin IC20, at 5 µM",-7.66%
same,inhibition,"[16]; single agent, at 5 µM",-0.083%
same,inhibition,[17]; at 0.5 µM,-21.5% (inactive)
same,inhibition,"[17]; measured here: combination with BGB at IC20, at 0.5 µM",-45.1%
same,inhibition,"[17]; measured here: combination with cisplatin at IC20, at 0.5 µM",11.3%
same,inhibition,[18]; at 0.5 µM,-6.84% (inactive)
same,inhibition,"[18]; measured here: combo with BGB at IC20, at 0.5 µM",-6.51%
same,inhibition,"[18]; measured here: combo with cisplatin at IC20, at 0.5 µM",-6.47%
same,inhibition,[19]; at 0.5 µM,4.06% (inactive)
same,inhibition,"[19]; measured here: inhibition with BGB combination, at 0.05 µM",-8.1%
same,inhibition,"[19]; measured here: inhibition with cisplatin combination, at 0.05 µM",-3.04%
same,inhibition,[20]; at 0.5 µM,-20.3% (inactive)
same,inhibition,[20]; [36],-13.9%
same,inhibition,[20]; [37],-30.3%
same,inhibition,[21]; at 0.5 µM,-15.3% (inactive)
same,inhibition,"[21]; measured here: BGB combination, at 0.5 µM",-9.4%
same,inhibition,"[21]; measured here: BGB combination, at 5 µM",1.16%
same,inhibition,"[21]; measured here: cisplatin combination, at 0.5 µM",-35.5%
same,inhibition,"[21]; measured here: cisplatin combination, at 5 µM",-23.8%
same,inhibition,"[22]; BGB combination, concentration series, at 5 µM",-0.864%
same,inhibition,[22]; at 0.5 µM,-1.6% (inactive)
same,inhibition,"[22]; cisplatin combination, concentration series, at 5 µM",15.4%
same,inhibition,[23]; at 0.5 µM,13.7% (inactive)
same,inhibition,"[23]; measured here: combo with BGB IC20, at 0.5 µM",19.5%
same,inhibition,"[23]; measured here: combo with cisplatin IC20, at 0.5 µM",18.5%
same,inhibition,[24]; at 0.5 µM,-4.94% (inactive)
same,inhibition,"[24]; cisplatin combination, at 0.5 µM",2.17%
same,inhibition,"[24]; cisplatin combination, at 5 µM",-267%
same,inhibition,"[24]; measured here: BGB IC40 combination 0.05 uM, at 0.05 µM",-15.1%
same,inhibition,"[24]; single agent, at 5 µM",-4.36%
same,inhibition,[25]; at 0.5 µM,-16.2% (inactive)
same,inhibition,"[25]; cisplatin combo, at 5 µM",4.38%
same,inhibition,"[25]; measured here: BGB IC40 combination, at 0.05 µM",-28.2%
same,inhibition,[25]; [36],6.48%
same,inhibition,"[25]; single agent, at 5 µM",-8.12%
same,inhibition,[26]; at 0.5 µM,-2.61% (inactive)
same,inhibition,[26]; [34],-12.1%
same,inhibition,[26]; [35],0.578%
same,inhibition,"[26]; single agent, at 0.05 µM",-10.5%
same,inhibition,"[26]; single agent, at 5 µM",-18%
C[C@H](NCc1ccc(OCc2cccc(F)c2)cc1)C(N)=O,AC50,[1],18.7 µM (active)
same,AC50,[2],4.69 µM (active)
same,AC50,[3],9.35 µM (active)
same,AC50,[4],14.8 µM (active)

# From PubChem BioAssay
